Drawing on PubChem BioAssay AID1318 (The Scripps Research Institute Molecular Screening Center, 2008), this text covers activation (% of control) for 75 compounds.

About 160 (13%) of roughly 1,200 compounds were called active.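 Rule for the calls: active = activation above the solvent-only control well mean plus 3 SD, set per screening run (cut at about 120% in these data); inactive = the rest.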 Not all results are given here.

The nature of the test: enhancement of STAT1-driven transcription – cell-based, NIH 3T3, luciferase luminescence, IFN-gamma, counter-screen for STAT3 activator project (AID 1318).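 Note: 100% = IFN-gamma with DMSO median signal so 100% means no change.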 Conditions: NIH 3T3 STAT1-luciferase reporter, at 5.7 µM, stronger effect = higher value. On the technique in general: A counterscreen serves to expose hits that act by an unwanted route or on another target.
Take `COc1cc(NS(=O)(=O)c2ccc(N/C=C(\C=O)c3nc4cc(Cl)ccc4o3)cc2)nc(OC)n1`: the activation (% of control) is 93.1% (inactive).

For the compound `CSCCC(NC(=O)c1ccco1)C(=O)OCC(=O)Nc1ncc(Cl)c(C)c1Cl` (stereo not given), the activation (% of control) was 105% (inactive).

Regarding `O=c1[nH]c(CSc2ncc(-c3ccc(F)cc3)n2Cc2ccco2)nc2ccccc12`, the activation (% of control) is 100% (inactive).

For the compound `COc1ccccc1C1C2=C(COC2=O)Nc2cc3c(cc21)OCO3` (stereo not given), the activation (% of control) was 116% (inactive).

On to `N#Cc1ccccc1NC(=O)COc1c(Br)cc(Br)c2cccnc12`, for which the activation (% of control) was 85.6% (inactive).

With `CSc1nc(N(C)NC(=O)c2cccc(C)c2)c2ccccc2n1`, the activation (% of control) was 107% (inactive).

`Cn1cccc1C(=O)Nc1nccs1`: the activation (% of control) is 104% (inactive).

Consider `NC(=O)CSc1c[nH]c2ccccc12`, for which the activation (% of control) is 99.4% (inactive).

On to `COc1ccc(NC(=O)ON=C2c3ccccc3-c3ccccc32)cc1`, for which the activation (% of control) was 107% (inactive).

Turning to `C/C(=N\NC(=O)CNc1cccc2ccccc12)c1ccc(Br)s1`, the activation (% of control) was 92.6% (inactive).

As to `O=C1CCCN1CCCNc1ncnc2c1[nH]c1ccccc12`, the activation (% of control) is 82.6% (inactive).

For `CCOC(=O)C1CCN(c2ncnc3c2oc2ccc(Br)cc23)CC1`, the activation (% of control) is 92.6% (inactive).

With `OC(COc1ccc2ccccc2c1)CN1CCOCC1` (stereo not given), the activation (% of control) was 118% (inactive).

On to `Cc1ccc(N=Nc2c(C)[nH]n(-c3ccccc3)c2=O)cc1`, for which the activation (% of control) was 106% (inactive).

For `COc1cccc(/C=C(/CC(=O)Nc2ccc(N3CCOCC3)cc2)c2nc3ccccc3s2)c1`, the activation (% of control) is 99.9% (inactive).

Take `O=[N+]([O-])c1ccc(N2CCN(S(=O)(=O)c3ccc4ccccc4c3)CC2)cc1NCc1ccco1`: the activation (% of control) was 110% (inactive).

For the compound `CCCCC(=O)Nc1nc(C)c(-c2csc(Nc3ccc(Cl)cc3)n2)s1`, the activation (% of control) is 102% (inactive).

In the case of `Cc1csc2ncc(C(=O)N(Cc3ccccc3)c3ccccn3)c(=O)n12`, the activation (% of control) is 103% (inactive).

`COc1cccc(NC(=S)C(C#N)=C2N(C)c3ccccc3N2C)c1`: the activation (% of control) was 103% (inactive).

For `COC(=O)c1[nH]c2cccc(C)c2c1NC(=O)CN1CCCc2ccccc21`, the activation (% of control) was 93.5% (inactive).

For the compound `Oc1cccc2ccc(/C=C/c3ccc(Br)s3)nc12`, the activation (% of control) is 103% (inactive).

In the case of `O=C(O)CSCc1nc2ccccc2s1`, the activation (% of control) was 120% (active).

With `CCSc1nnc(-c2cc3c(s2)-c2ccccc2CC3)o1`, the activation (% of control) was 132% (active).

In the case of `COc1ccccc1N1CCN(C(=O)c2cc3c(-c4ccc(Cl)cc4)nn(C)c3s2)CC1`, the activation (% of control) is 93.1% (inactive).

`C/C(=N\c1nc2ccccc2n1C)c1cc(Cl)ccc1O`: the activation (% of control) was 92.8% (inactive).

Consider `COC(=O)c1[nH]c2ccccc2c1NC(=O)CN1CCCc2ccccc21`, for which the activation (% of control) is 106% (inactive).

Turning to `COc1ccccc1-c1nnc(SCC(=O)N2CC(C)CC(C)C2)o1` (stereo not given), the activation (% of control) is 97% (inactive).

Regarding `COc1ccc([N+](=O)[O-])cc1C1NN=C(c2cccc3ccccc23)S1` (stereo not given), the activation (% of control) is 120% (inactive).

`COc1ccc(/C=N/Nc2ncnc3sc4c(c23)CCCC4)cc1O`: the activation (% of control) was 139% (active).

With `COc1ccc(-c2c3c(=O)n(C)c(=O)n(C)c3cn2-c2cccc(OC)c2)cc1`, the activation (% of control) was 101% (inactive).

On to `CCOC(=O)N1CCN(CC(=O)Nc2cc(C)nn2-c2nc3ccccc3s2)CC1`, for which the activation (% of control) was 101% (inactive).

As to `O=C(C1CCN(S(=O)(=O)Cc2ccccc2)CC1)N1CCCc2ccccc21`, the activation (% of control) was 105% (inactive).

As to `CCOc1ccc(C2c3[nH]c4ccccc4c3CCN2Cc2cn(CC)nc2C)cc1` (stereo not given), the activation (% of control) was 112% (inactive).

Consider `Cc1cccc(C(=O)N2CCc3c([nH]c4ccccc34)C2CC(C)C)n1` (stereo not given), for which the activation (% of control) was 118% (inactive).

For the compound `Oc1cccc(C2c3[nH]c4ccccc4c3CCN2Cc2cnn(-c3ccccc3)c2)c1` (stereo not given), the activation (% of control) was 93.5% (inactive).

Consider `CCn1c(SCC(=O)N/N=C/C=C/c2ccccc2[N+](=O)[O-])nnc1-c1ccccc1`, for which the activation (% of control) is 89.9% (inactive).

In the case of `CCOC(=O)CN(C)Cc1c[nH]c2ccccc12`, the activation (% of control) is 88.5% (inactive).

Turning to `c1ccc(-c2cn3c(n2)CCc2ccc4cccnc4c2-3)cc1`, the activation (% of control) was 94.3% (inactive).

With `O=C(Cc1c[nH]c2ccccc12)OCCOC(=O)Cc1c[nH]c2ccccc12`, the activation (% of control) was 94.1% (inactive).

As for `CCOC(=O)c1c(-c2cccc(C)c2)csc1NC(=O)c1c(-c2ccccc2)noc1C`, the activation (% of control) was 117% (inactive).

Regarding `Cc1ccc(-c2cc(C(=O)Nc3nn[nH]n3)c3ccccc3n2)c(C)c1`, the activation (% of control) is 97.5% (inactive).

Take `Cn1nc(-c2ccc(Cl)cc2)c2cc(C(=O)NCc3ccco3)sc21`: the activation (% of control) is 94.9% (inactive).

On to `COc1ccc(Cl)cc1NC(=O)c1oc(C)nc1C`, for which the activation (% of control) was 98.8% (inactive).

`CC(=O)Nc1ccc(NC(=O)COc2ccccc2C(=O)Nc2cccc(Cl)c2Cl)cc1`: the activation (% of control) was 100% (inactive).

Consider `N#Cc1c(C(F)(F)F)cc(-c2ccc(Cl)cc2)nc1SCC(=O)O`, for which the activation (% of control) was 113% (inactive).

For `Cc1ccc(/C=N/NC(=O)COc2ccccc2-c2ccccc2)cc1`, the activation (% of control) is 114% (inactive).

As to `Fc1ccc2nc(-c3ccccc3)nc(SCc3nnc(-c4ccccc4)o3)c2c1`, the activation (% of control) is 96.5% (inactive).

Turning to `O=C(Nc1cc(C(F)(F)F)ccc1Cl)c1cc(C2CC2)on1`, the activation (% of control) was 98.3% (inactive).

With `CN1CCN(c2ccc([N+](=O)[O-])c(Sc3nc4ccccc4[nH]3)c2)CC1`, the activation (% of control) was 96.2% (inactive).

As to `CCNCc1cc2cc(C)ccc2[nH]c1=O`, the activation (% of control) was 98.7% (inactive).

With `Cc1ccc(NC(=O)c2cc([N+](=O)[O-])ccc2Cl)c(O)c1`, the activation (% of control) is 99.1% (inactive).

Consider `O=C(O)CS/C(=C\c1ccc(F)cc1)c1nc2ccccc2s1`, for which the activation (% of control) is 112% (inactive).

With `Cc1cccc(C(=O)Nc2nnc(Cc3c[nH]c4ccccc34)s2)c1`, the activation (% of control) is 92.4% (inactive).

`Cc1ccc(Nc2nc(-c3sc(NC(=O)c4ccccc4)nc3C)cs2)cc1`: the activation (% of control) was 105% (inactive).

Consider `COCCCNc1nc2c(-c3cccc(C(F)(F)F)c3)nnn2c2ccccc12`, for which the activation (% of control) was 98.4% (inactive).

For `C=CCCC(=O)Nc1nc(C)c(-c2csc(Nc3ccc(Cl)cc3)n2)s1`, the activation (% of control) is 104% (inactive).

With `Cc1ccc(C2=NN(C)c3nc4ccccc4n3C2)cc1`, the activation (% of control) was 101% (inactive).

Consider `COc1cc(OC)cc(C(=O)N[C@H](C(=O)Nc2nc3ccccc3[nH]2)C(C)C)c1`, for which the activation (% of control) is 109% (inactive).

In the case of `CSc1nc2sc3c(c2c(=O)[nH]1)CCc1ccccc1-3`, the activation (% of control) was 95.8% (inactive).

Take `Cc1nc2ccccc2cc1O`: the activation (% of control) was 87.9% (inactive).

Turning to `COc1ccc(C2c3[nH]c4ccccc4c3CCN2CCCn2cccn2)cc1C` (stereo not given), the activation (% of control) was 95.6% (inactive).

On to `Oc1c(C=Nc2cccc3nsnc23)ccc2ccccc12`, for which the activation (% of control) was 95.4% (inactive).

In the case of `C=CCn1c(-c2ccccc2OCC)n[nH]c1=S`, the activation (% of control) was 112% (inactive).

As for `COc1ccc(C)cc1NC(=O)c1[nH]c(C)c(C(C)=O)c1C`, the activation (% of control) is 100% (inactive).

In the case of `COc1nc(N=C(N)N)nc2c(C)cccc12`, the activation (% of control) is 102% (inactive).

Turning to `O=C(NCc1ccco1)c1cccn2c(=O)c3c4c(sc3nc12)CCCC4`, the activation (% of control) was 87% (inactive).

As for `COC(=O)c1[nH]c2ccccc2c1NS(=O)(=O)c1ccc(OC)cc1OC`, the activation (% of control) was 92.3% (inactive).

`Cc1nc(N=C(N)N)nc2c(C)cccc12`: the activation (% of control) is 104% (inactive).

Regarding `Cc1cccc(N(CC(=O)N=Nc2c(O)[nH]c3ccccc23)S(C)(=O)=O)c1C`, the activation (% of control) was 107% (inactive).

Turning to `CC(C)CNC(=O)COC(=O)/C=C/c1ccccc1[N+](=O)[O-]`, the activation (% of control) was 89.1% (inactive).

Take `Cc1ccc(S(=O)(=O)Nc2nc3ccccc3nc2N2CCc3ccccc3C2)cc1`: the activation (% of control) was 105% (inactive).

Turning to `CN1C(=O)/C(=C\c2cc(Br)cs2)c2ccccc21`, the activation (% of control) was 116% (inactive).

As to `Cc1ccc(OCc2nnc(SC3CCc4ccccc4C3=O)n2C)cc1` (stereo not given), the activation (% of control) was 132% (active).

As for `CCCS(=O)(=O)Nc1c(C(=O)O)[nH]c2ccccc12`, the activation (% of control) is 94.9% (inactive).

Turning to `COc1ccccc1-c1nnc(NC(=O)c2ccc3ncsc3c2)o1`, the activation (% of control) was 137% (active).
